# Data from PubChem BioAssay AID425 (Sanford-Burnham Center for Chemical Genomics, 2006).
# The whole screen tested about 110,000 compounds, of which about 190 (0.17%) were called active. Rule as the data show it: active = inhibition above about 50%; inactive = the rest. The sample as a whole holds a higher share of actives than the screen did. Entries with a potency or affinity are not part of this list.
# Molecular target: Dual specificity protein phosphatase 6 (Rattus norvegicus) (UniProt Q64346)
# Sequence (Q64346 whole entry, looked up): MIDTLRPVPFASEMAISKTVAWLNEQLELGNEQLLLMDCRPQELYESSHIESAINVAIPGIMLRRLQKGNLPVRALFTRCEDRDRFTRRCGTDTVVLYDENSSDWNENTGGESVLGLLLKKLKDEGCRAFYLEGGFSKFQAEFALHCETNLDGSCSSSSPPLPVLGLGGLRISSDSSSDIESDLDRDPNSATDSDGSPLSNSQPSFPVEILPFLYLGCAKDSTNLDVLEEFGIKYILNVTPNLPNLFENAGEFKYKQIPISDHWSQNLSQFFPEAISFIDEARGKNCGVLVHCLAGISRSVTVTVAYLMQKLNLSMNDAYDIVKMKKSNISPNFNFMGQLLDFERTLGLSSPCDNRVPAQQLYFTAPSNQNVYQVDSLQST
# Experiment: inhibition of rat DUSP6 enzyme activity – biochemical, in vitro, primary screen (AID 425);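 also: plate controls were vehicle for no effect and reference inhibitor for full effect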
# Conditions: recombinant MKP-3 phosphatase activity, fluorescence; at 20 µM; hits give high values
row,Compound,inhibition
1,CCOc1ccc2ccccc2c1/C=C1\C(=O)NC(=S)N(c2ccccc2)C1=O,0.5% (inactive)
2,O=C1NC(=S)N(c2cccc(Cl)c2)C(=O)/C1=C/c1ccc(Cl)cc1,-0.2% (inactive)
3,COc1ccc(N2C(=O)/C(=C/c3ccc(-c4cc(C(=O)O)ccc4Cl)o3)C(=O)NC2=S)cc1,9.5% (inactive)
4,O=C1NC(=S)N(c2ccc(F)cc2)C(=O)/C1=C/c1ccc(Br)o1,90.9% (active)
5,O=C1NC(=O)N(c2cccc(Br)c2)C(=O)/C1=C/c1ccco1,97.8% (active)
6,CCN1C(=O)/C(=C/c2ccoc2)C(=O)NC1=S,107% (active)
7,Cc1ccccc1C(=O)Nc1cc(Cl)c([N+](=O)[O-])cc1Cl,1.4% (inactive)
8,CCOc1ccc(N2C(=O)/C(=C/c3ccco3)C(=O)NC2=S)cc1,107% (active)
9,Cc1ccc(C=C2C(=O)N(C)C(=O)N(C)C2=O)o1,-11.1% (inactive)
10,CC1CCC(C(=O)NC(C(=O)N2CCC3(CC2)OCCO3)C(C)C)CC1 (configuration not stated),-15.8% (inactive)
11,CCN1CCN(c2ccc(C(F)(F)F)cn2)CC1,2.1% (inactive)
12,CCC1(C)CC(CCNCc2ccccc2)(c2ccc(C)cc2)CCO1 (configuration not stated),-4% (inactive)
13,CCOc1c(P(=S)(N(C)C)N(C)C)c(C)nn1-c1ccccc1,-4.3% (inactive)
14,O=C1NC(=S)N(c2cccc(Br)c2)C(=O)/C1=C/C=C/c1ccccc1,11.1% (inactive)
15,CCOC(=O)C1CCN(/C=C2/C(=O)NC(=O)N(Cc3ccco3)C2=O)CC1,-5.2% (inactive)
16,C=CCN1C(=O)/C(=C\c2cccn2-c2cccc([N+](=O)[O-])c2)C(=O)NC1=S,94.7% (active)
17,Cc1ccc2nc3c(cc2c1)CC1(C(=O)N(C)C(=O)N(C)C1=O)C1CCCCN31 (configuration not stated),-20.3% (inactive)
18,CN(C)c1ccc(C=C2C(=O)NC(=S)N(c3ccccc3F)C2=O)cc1,-0.6% (inactive)
19,Cc1ccc(C=C2C(=O)NC(=S)N(c3ccccc3F)C2=O)s1,3% (inactive)

row,Compound,inhibition
1,O=C1NC(=S)N(c2ccc(Br)cc2)C(=O)/C1=C/c1ccc(-c2ccccc2C(=O)O)o1,4.4% (inactive)
2,CN1CCN(Cc2nc3ccccc3n2C)CC1,-3% (inactive)
3,CCOc1ccc(N2C(=O)/C(=C/c3ccc(Br)o3)C(=O)NC2=S)cc1,104% (active)
4,C=CCN1C(=O)NC(=O)C(=Cc2cccn2C)C1=O,2.3% (inactive)
5,Oc1ccc(CC2CC3CCN2CC3)cc1O (configuration not stated),-5.2% (inactive)
6,CCC1(c2ccccc2)C(=O)NC(=O)N(C(=O)c2cccc(F)c2)C1=O (configuration not stated),-3.3% (inactive)
7,CC(C)c1ccc(N2C(=O)NC(=O)/C(=C/c3ccco3)C2=O)cc1,4.9% (inactive)
8,CN1C(=O)NC(=O)/C(=C/c2ccc(Br)o2)C1=O,6% (inactive)
9,CN1C(=O)NC(=O)/C(=C/c2ccc(I)o2)C1=O,-0.4% (inactive)
10,O=C1NC(=S)N(c2cccc(Br)c2)C(=O)/C1=C/c1ccco1,108% (active)
11,O=C1NC(=O)C(=Cc2ccc(OCc3cccc(C(=O)O)c3)cc2)C(=O)N1,-1% (inactive)
12,O=C1NC(=S)N(c2cccc(Br)c2)C(=O)/C1=C/c1cccs1,5.7% (inactive)
13,O=C(COc1ccc(Cl)cc1)N1CCN(Cc2ccc([N+](=O)[O-])cc2)CC1,-0.9% (inactive)
14,CCOc1ccc(N2C(=O)/C(=C/c3ccc(C)cc3)C(=O)NC2=S)cc1,2.5% (inactive)
15,CCOc1ccc(N2C(=O)/C(=C/c3cc(Cl)ccc3O)C(=O)NC2=S)cc1,4.8% (inactive)
16,CN(CN1C(=O)C(=O)c2cc([N+](=O)[O-])ccc21)[N+](=O)[O-],86.6% (active)
17,COC(=O)CCCNC(=O)CN1CC(c2ccccc2)CC1=O (configuration not stated),-1.1% (inactive)
18,C=CCN1C(=O)/C(=C\C=C\c2ccco2)C(=O)NC1=S,83.7% (active)
